According to PubChem BioAssay (NCI):
Compounds without any hit were thinned out: in the full panel of roughly 83,000, 20% have a hit.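 How to read the values: 0–100, growth inhibition (40 = 60% inhibited); 0, no net growth; -100 to 0, cell death (-40 = 40% of starting cells died; -100 = all dead).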 A number with no mark means an inactive call. Active and inactive are the calls of the source. How the source made its calls: active means growth percent below 10; inactive means the rest.

System: HL-60(TB) leukemia
Experiment: NCI-60 one-dose screen, 48 h (100 = growth as untreated, 0 = no growth, -100 = all killed)
Conditions: 10 µM unless noted

SMILES	growth
COc1cc(C2C(C#N)=C(N)Oc3cc(O)ccc32)cc(OC)c1OC (configuration not stated)	-26% (active)
CNC(=O)NCC1OC(n2cnc3c(NC(=O)Nc4ccccc4)ncnc32)C2OC(=O)CC12 (configuration not stated)	82.7%
COc1cc2nn(-c3ccccc3N)nc2cc1OC	102%
CNCCNc1nc2ccccc2c2c(=O)c3cc(OC)ccc3sc12	-52.9% (active)
CS(=O)/C(C#N)=C\C=C\c1cccc(Cl)c1 (configuration not stated)	-1.97% (active)
C=C1C(=O)O[C@H]2[C@H]1CC/C(COC(=O)/C=C/c1cccnc1)=C\CC[C@@]1(C)O[C@@H]21	-28% (active)
CCC1S/C(=N\N=C(/C)c2cccs2)N(c2ccccc2)C1=O (configuration not stated)	59.2%
O=C1OC2(c3ccccc31)c1ccccc1-c1ccccc12	69.6%
COC1C(O)CC(OC2CC(OC3CC(O[C@@H]4C(=O)c5c(cc6cc(OC7CC(OC8CC(O)C(O)C(C)O8)C(O)C(C)O7)c(C)c(O)c6c5O)CC4[C@H](OC)C(=O)O)OC(C)C3O)OC(C)C2O)OC1C (some centres not stated)	60.5%
Cc1ccc(C2=C/C(=C/c3ccc(Br)cc3)C(=O)N2CCc2ccc(S(N)(=O)=O)cc2)cc1	96.7%
COc1ccc(-c2nnc(-c3ccc4c(c3)nc(-c3ccccc3)n4C3CCCCC3)o2)cc1	17.2%
O=S(=O)(Nc1ccc(F)cc1F)c1ccc(-c2cnc(C3CC3)o2)cc1	1% (active)
COc1ccc(-c2ccc(-c3ccc(C(=N)N)nc3)s2)cc1	-47.3% (active)
O=C(NNC(=S)Nc1ccccc1)c1ccncc1	117%
COc1ccc(C/C(C)=C(\c2ccc(Cl)cc2)c2ccc(OCCN3CCCCC3)cc2)cc1	91.8%
CCCCOc1cc(C(=O)NCCN(CC)CC)c2ccccc2n1	96.7%
NCCCNc1nc2ccccc2c2c(=O)c3cc(F)cc(Cl)c3sc12	75.5%
O=C(/C=C/c1ccc2ccccc2c1)Nc1ncc(Cc2ccccc2)s1	94.4%
Cc1ccccc1N1C(c2ccccc2)=NNC12C=CC(=O)c1c(O)cccc12 (configuration not stated)	70.2%
C1=CN2CC(c3ccccc3)=NNC2c2ccccc21 (configuration not stated)	81.6%
Cc1[nH]n(-c2cccc(Cl)c2)c(=O)c1/C=C1\C=c2ccccc2=CC1=O	104%
COc1cc(-c2n[nH]nc2-c2ccccn2)cc(OC)c1OC	83.3%

SMILES	growth
Cc1ccccc1OC(=O)c1cccc(Cl)c1	60.4%
C=C[C@@H]1C[C@H](O)Cc2c(C)cc(C)cc2N1	-16.4% (active)
O=C1/C(=C/c2ccc(Cl)cc2Cl)CN(S(=O)(=O)c2ccccc2)C/C1=C\c1ccc(Cl)cc1Cl	11%
C#Cc1cccc(NC(=O)c2ccc(Cl)cc2Cl)c1	72.5%
COc1ccc(C(=O)c2sc3nc4c(cc3c2N)CCCC4)cc1OC	11.4%
CCCCCCCCCCCCCC/C=C\C(CC(=O)O)C(=O)O (configuration not stated)	72.4%
COC(=O)/C=C1\SC(=Nc2cccc(OC)c2)N(CCc2c[nH]c3ccccc23)C1=O	22.2%
CCCCCCCCOC(=O)C(C)OC(=O)OCCOCCOC(=O)OC(C)C(=O)OCCCCCCCC (configuration not stated)	108%
O=C1c2cccc3cccc(c23)C(=O)N1N1C(=O)c2cccc3c(NC4CCCCC4)ccc(c23)C1=O	99.3%
Oc1ccccc1N=Cc1ccccc1	84.2%
COc1ccc(OCC(=O)Nc2ccc(-c3nc4ccccc4s3)cc2C)cc1	48.2%
CC(C)C[C@H](NC(=O)Cn1cccc(CNC(=O)c2ccccc2)c1=O)B(O)O	-51.3% (active)
NC(=O)NC(=O)/C=C/C(=O)OCCCl	91.6%
COc1ccc(/C=C/C(=O)OCC(=O)NNC(=O)c2ccccc2)cc1OC	72.2%
CCc1ccc(CCC(=O)Nc2ncc(Cc3cc(Cl)ccc3Cl)s2)o1	-44.5% (active)
Clc1nc(Nc2ccccc2)nc(Nc2ccccc2)n1	65.6%
O=C(/C=C/c1ccc([N+](=O)[O-])cc1)c1ccc2c3c(cccc13)CC2	14.4%
COc1cc2nc(Nc3cccc(C(=O)O)c3)nc(N)c2cc1OC	109%
CCN(C(=O)CCl)C(C)(C)C(SSSC(c1ccc(Cl)cc1)C(C)(C)N(CC)C(=O)CCl)c1ccc(Cl)cc1 (configuration not stated)	42.1%
Cc1ccc(NC(=O)Nc2cccnc2)cc1NC(=O)Nc1cccnc1	71.1%
CCc1nc(N)nc(N)c1-c1ccc(Cl)cc1	51.3%
CCCN1CCN(c2ccc3nc(-c4ccc5nc(-c6cc(OC)ccc6OC)[nH]c5c4)[nH]c3c2)CC1	106%

SMILES	growth
CCO/C=N/S(=O)(=O)c1cc2c(cc1Cl)NC=NS2(=O)=O	112%
C/C(=N\N1CC(=O)NC1=O)c1ccc([N+](=O)[O-])o1	62.7%
C=C(C)[C@@H]1CC[C@]2(CN)CC[C@]3(C)[C@H](CC[C@@H]4[C@@]5(C)CCCNC(C)(C)[C@@H]5CC[C@]43C)[C@@H]12	-52.8% (active)
CCNc1nc(-c2ccc(F)cc2)c(C#N)c(=O)n1C	85.8%
O=C(CCN1CCCC1)Nc1ccc2c(NCCc3ccccc3)c3ccccc3nc2c1	-58% (active)
N#CC1C(=N)Cc2ccccc2-c2ccccc21 (configuration not stated)	28.2%
O=[N+]([O-])c1cccc(-c2nc3sccn3c2-c2ccnc(NCCCNS(=O)(=O)c3ccc(Cl)cc3)n2)c1	26.1%
O=C1NN(C(=O)c2ccc(O)cc2)C(c2ccccc2)=N/C1=C\c1cn(-c2ccccc2)nc1-c1ccccc1	85.7%
CC(=O)OC(C)C(=O)NCC(C)O (configuration not stated)	86.9%
CN1CCN(CCCOc2ccc3ncnc(Nc4ccc(Oc5cccc(F)c5)c(Cl)c4)c3c2)CC1	-47.3% (active)
Cc1oc2ccc(O)c(CN3CCCCCC3)c2c1C(=O)Nc1ccc(C(F)(F)F)cc1	83%
Cc1cc(Cl)c2c(N(C)C)cccc2n1	97.3%
O=c1n(CC2CO2)c(=O)n(CC2CO2)n1CC1CO1 (configuration not stated)	7.91% (active)
CC(=O)OC1Oc2cc(C)c(C)cc2-c2oc(=O)c(-c3ccc(F)cc3)cc21 (configuration not stated)	12.5%
CCCCCC/C=C\CCCCCCCCCc1cc(O)cc(OC)c1O	-44.7% (active)
N=c1n(Cc2ccccc2)c(N)cc(=O)n1Cc1ccccc1	11.3%
Cc1c(C(=O)NCCC(=O)NO)sc2ncnc(Nc3ccc(NC(=O)Nc4cccc(C(F)(F)F)c4)cc3)c12	105%
CCOC(=O)c1c(C)nc2c(c1N)C(=O)C(=O)N2CCc1ccc(OC)c(OC)c1	65.6%
COc1ccccc1NC(=O)c1ccc(/C=C/C(=O)c2nccn2C)cc1	-9.45% (active)
CCn1c(=O)n(C)c2c(=O)n(C)c(=O)n(C)c21	101%
CCn1c2ccc(O)cc2c2c(C)c3c[n+](C)ccc3c(C)c21	95.5%
O=CNCCc1ccccc1	87.6%

SMILES	growth
Cc1ccc(S(=O)(=O)Nc2cc(Sc3ccccc3)c(O)c3ccccc23)cc1	-31.2% (active)
Clc1ccc(Nc2nccc(Nc3ccc4[nH]ncc4c3)n2)cc1	51.5%
N=C(N)N=Nc1ccc(NN=C(N)N)cc1	101%
C=C(C)[C@@H]1CC[C@]2(C(=O)NNC(=O)c3cccnc3)CC[C@]3(C)[C@H](CC[C@@H]4[C@@]5(C)CCCNC(C)(C)[C@@H]5CC[C@]43C)[C@@H]12	66.9%
CS(=O)(=O)c1ccc(-c2cc3c(oc2=O)-c2ccccc2OC3O)cc1 (configuration not stated)	93.5%
CC(=O)[C@H]1CC[C@H]2[C@@H]3CCC4=CC(=O)C=C[C@]4(C)[C@H]3CC[C@]12C	90.9%
O=C(/C=C1\C(=O)N(Cc2ccc([N+](=O)[O-])cc2)c2ccccc21)c1ccc(OCCN2CCCC2)cc1	17.5%
C#CCOc1cccc(Nc2ncnc3ccc(NC(=O)C=C)cc23)c1	29.3%
Oc1ccc(Br)cc1/C=N/NC(=S)NC12CC3CC(CC(C3)C1)C2	-25.8% (active)
Cc1cc([C@@H](C)Nc2ccccc2C(=O)O)c2nc(N3CCOCC3)cc(=O)n2c1	26.7%
CCCN(CCC)CCCNC(=O)c1cc2c(-c3ccc(OC)c(OC)c3)nn(C)c2s1	-13.4% (active)
CCN1CCN(CCNc2nccc(-c3c(-c4cccc(OC)c4)nc4occn34)n2)S1(=O)=O	119%
NC(=O)c1cc(I)ccc1NC(=O)/C=C/c1ccccc1Cl	-34.5% (active)
Cc1ccc2c(C3C(C#N)=C(N)Oc4cc5ccccc5cc43)cc(=O)oc2c1 (configuration not stated)	-14.2% (active)
CCc1ccc(CCC(=O)Nc2ncc(Cc3ccccc3)s2)o1	-40% (active)
O=c1c2c(=NCCCN3CCCC3)cc3c(=O)n(CCCN4CCCC4)c(=O)c4c(NCCCN5CCCC5)cc(c(O)n1CCCN1CCCC1)c2c4-3	29.9%
COc1cc(OC)c(/C=C/C(=O)c2ccc(Nc3ncnc4ccccc34)cc2)c(OC)c1	2.85% (active)
O=C(Nc1cccc(Cn2c(=O)[nH]c3ccc(Oc4ncccn4)cc3c2=O)c1)c1cccc(Cl)c1	54.1%
O=S(=O)(NCCNc1nccc(-c2c(-c3cccc(O)c3)nc3occn23)n1)c1ccc(Cl)cc1	76.4%
O=C(/C=C/c1ccc(Cl)cc1)c1ccc(Nc2ccnc3cc(Cl)ccc23)cc1	23.2%
OCCN1CCCN(CCCN2c3ccccc3Sc3ccc(C(F)(F)F)cc32)CC1	45%
